# Results from PubChem BioAssay (NCATS).
# Several values for one entry are separate records, joined by “and”; a condition that tells them apart may be missing. Identical values can stand only once. Records with an inconclusive call do not appear. Unmarked numbers belong to inactive results. Activity calls are given as the source filed them. Unless noted, calls follow the shape of the dose curve; as a rule, active = well fitted curve in either direction with a large enough effect (not every such curve was filed as active); inconclusive = small, poorly fitted or top-dose-only effect, or another doubt; inactive = flat fitted curve, though single readings scatter.
# How the values were obtained:
# [1] = AP1 Signaling Pathway (AID 357); details: ME-180 AP-1-bla reporter, EGF-induced, beta-lactamase ratio, 5 h;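 also: ME-180 reporter cells stimulated with EGF at its EC50 level; % is scaled to controls: 0 for no effect and ±100 for the full control effect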
# In short: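 Modulation of EGF-driven AP-1 transcription was assessed with a beta-lactamase reporter in ME-180 cells. Compound and EC50 EGF were co-incubated 5 hours at 37 °C before 2.5-hour CCF4 loading at room temperature and dual-emission reading.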
# [2] = Stat Signaling Pathway (AID 446); details: ME-180 (cervical carcinoma) SIE beta-lactamase reporter, IL-6 stimulated, 5 h; series mostly up to 17.2 µM;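 also: ME-180 cervical cancer cells given 40 pM IL-6 alongside compound; SIE-controlled beta-lactamase reporter measured as 460/530 nm FRET emission ratio; % is scaled to controls: 0 for no effect and ±100 for the full control effect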
# In short: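 Emission at 460 and 530 nm (excitation 405 nm) reports SIE-controlled beta-lactamase in ME-180 cells. Cells received compound with 40 pM IL-6 for 5 hrs at 37 C; data scaled between 300 pM IL-6 and 125 nM JAK-inhibitor controls.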
# [3] = Cell Viability - BJ (AID 421; calls by dose curve;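 also: potency is read from the fitted curve at half-maximal effect; cells exposed to compound for 40 hours at 37 °C before readout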); details: BJ fibroblast viability, qHTS
# In short: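 Cytotoxicity in human BJ foreskin fibroblasts is scored as loss of cellular ATP after a 40-hour exposure, measured by luciferase luminescence. Controls are DMSO and 100 uM tamoxifen.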
# [4] = Cell Viability - Jurkat (AID 426;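 active = dose-dependent loss of cell ATP signal giving a full or clear fitted curve, ranked by lower potency value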;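 also: potency is read from the fitted curve at half-maximal effect; cells exposed to compound for 40 hours at 37 °C before ATP read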); details: qHTS
# In short: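 Cytotoxicity was scored as loss of cellular ATP, measured by luciferase-based luminescence, in Jurkat clone E6-1 cells after 40 h compound treatment; tamoxifen and doxorubicin served as positive controls.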
# [5] = Cell Viability - Hek293 (AID 427;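 active = compounds whose dose-response curve shows a full or clear partial loss of cell viability, called from curve shape rather than a numeric limit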;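 also: potency is read from the fitted curve at half-maximal effect; cells exposed to compound for 40 hours at 37 °C before reading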); details: qHTS
# In short: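 qHTS, human embryonic kidney (adenovirus-transformed) cells; 40 hr cpd, 37 °C; CellTiter-Glo ATP luminescence. Norm: DMSO = 0, 100 uM tamoxifen = 100% inhibition. Hill-fit AC50.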
# [6] = Cell Viability - HepG2 (AID 433; calls by dose curve;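 also: potency is read from the fitted curve at half-maximal effect; cells exposed to compound for 40 hours; potency for ATP loss meaning cytotoxicity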); details: qHTS
# In short: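 Cytotoxicity read as ATP loss (CellTiter-Glo luminescence) after 40 hr compound exposure of HepG2, 1500 cells/well, 37 °C. AC50 by Hill equation; 0% set by DMSO, 100% inhibition by 100 uM tamoxifen.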
# [7] = Cell Viability - MRC5 (AID 434; calls by dose curve;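 also: potency is read from the fitted curve at half-maximal effect; cells exposed to compound for 40 hours at 37 °C; potency reflects cytotoxicity seen as loss of intracellular ATP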); details: MRC5 lung fibroblast viability, qHTS
# In short: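 ATP luminescence read-out (CellTiter-Glo, 20 min RT) after 40 hr, 37 °C compound exposure of 1500 MRC5 cells/well. Data normalized to DMSO (basal) and 100 uM tamoxifen (100% inhibition); AC50 from standard Hill equation.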
# [8] = NFAT Signaling Pathway (AID 444); details: Jurkat NFAT-bla M1, carbachol, beta-lactamase ratio, 5 h;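 also: carbachol stimulus at about its EC50 of 1 µM final; % is scaled to controls: 0 for no effect and ±100 for the full control effect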
# In short: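 Jurkat cells with NFAT-driven β-lactamase reporter and co-expressed M1 receptor, stimulated with carbachol (final 1 uM, ~EC50), compound titration, 5 h at 37 °C. CCF4 loaded 1 h at RT; 460/530 nm ratio gave %activity and AC50.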
# [9] = molecular target: Cytochrome P450 1A2 (Homo sapiens) (UniProt P05177); assay: p450-cyp1a2 (AID 410; calls by dose curve; also: potency is read from the fitted curve at half-maximal effect;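 as to activity change, negative = inhibition: -100% = full effect of reference inhibitor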); details: recombinant CYP1A2, luciferin-ME demethylation, luminescence; series mostly up to 57 µM
# Cytochrome P450 1A2 (Homo sapiens), sequence (P05177 whole entry, looked up): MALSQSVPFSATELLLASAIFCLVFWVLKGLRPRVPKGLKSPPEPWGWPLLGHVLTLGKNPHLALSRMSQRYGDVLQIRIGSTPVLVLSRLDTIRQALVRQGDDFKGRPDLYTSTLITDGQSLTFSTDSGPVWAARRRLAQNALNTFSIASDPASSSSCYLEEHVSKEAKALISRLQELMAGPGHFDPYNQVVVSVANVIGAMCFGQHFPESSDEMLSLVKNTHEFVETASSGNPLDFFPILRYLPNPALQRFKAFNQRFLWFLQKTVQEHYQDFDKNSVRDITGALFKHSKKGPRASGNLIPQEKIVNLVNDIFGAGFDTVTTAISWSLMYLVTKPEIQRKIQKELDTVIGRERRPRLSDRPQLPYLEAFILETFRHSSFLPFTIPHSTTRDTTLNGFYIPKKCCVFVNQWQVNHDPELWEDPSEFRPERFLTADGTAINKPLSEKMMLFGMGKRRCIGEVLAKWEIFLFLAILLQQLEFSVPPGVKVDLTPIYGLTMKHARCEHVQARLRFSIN
# In short: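 Read-out is luminescence from luciferin produced by CYP1A2 demethylation of Luciferin-ME (100uM, at Km). Detection reagent stopped the 60 min NADPH-dependent reaction; signals were normalized to 57 uM furafylline.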
smiles,measurement,setting,value
CC(C)(C)NCC(O)c1cc(O)cc(O)c1 (stereo not given),"activity change, negative = inhibition",[1]; at 17.2 µM (top of the series),-16.4%
same,outcome,[2],inactive
CCCCOCCOCCOCc1cc2c(cc1CCC)OCO2,Potency,[3],> 92 µM
same,Potency,[4],> 92 µM
same,Potency,[5],> 92 µM
same,Potency,[6],> 92 µM
same,Potency,[7],> 92 µM
OC(CCN1CCCCC1)(c1ccccc1)C1CCCCC1 (stereo not given),"activity change, negative = inhibition",[1]; at 17.2 µM (top of the series),5.32%
same,"activity change, negative = inhibition",[8]; at 17.2 µM (top of the series),-77.3% (active)
same,outcome,[2],inactive
CN1CCN(C2=Nc3ccccc3Oc3ccc(Cl)cc32)CC1,Potency,[9],3.16 µM (active)
same,"activity change, negative = inhibition",[8]; at 17.2 µM (top of the series),-75.6% (active)
same,outcome,[2],inactive
CCOC(=O)c1cnc2c(cnn2CC)c1NN=C(C)C,Potency,[9],501 nM (active) and 126 nM (active)
same,"activity change, negative = inhibition",[8]; at 38 µM (top of the series),6.94%
same,outcome,[2],inactive
COCCCC/C(=N\OCCN)c1ccc(C(F)(F)F)cc1,"activity change, negative = inhibition",[1]; at 17.2 µM (top of the series),14.9%
same,"activity change, negative = inhibition",[8]; at 17.2 µM (top of the series),24.5%
same,outcome,[2],inactive
C(=C\c1ccccc1)/CN1CCN(C(c2ccccc2)c2ccccc2)CC1,"activity change, negative = inhibition",[1]; at 17.2 µM (top of the series),-4.86%
same,outcome,[2],inactive
CC(=O)OCC1=C(C(=O)O)N2C(=O)[C@@H](NC(=O)Cc3cccs3)[C@H]2SC1,"activity change, negative = inhibition",[1]; at 17.2 µM (top of the series),-3.26%
same,"activity change, negative = inhibition",[8]; at 17.2 µM (top of the series),0.294%
same,outcome,[2],inactive
CNCCCN1c2ccccc2CCc2ccccc21,"activity change, negative = inhibition",[1]; at 17.2 µM (top of the series),29.5% and 18.8%
same,outcome,[2],inactive
COc1ccc(CN(CCN(C)C)c2ccccn2)cc1,Potency,[9],inactive
same,Potency,[3],> 92 µM
same,Potency,[4],> 92 µM
same,Potency,[5],> 92 µM
same,Potency,[6],> 92 µM
same,Potency,[7],> 92 µM
same,"activity change, negative = inhibition",[8]; at 17.2 µM (top of the series),-25.9% and -22.5%
same,"activity change, negative = inhibition",[8]; at 38 µM (top of the series),-21.9%
same,outcome,[2],inactive
CC(=O)OC(C)C[N+](C)(C)C (stereo not given),"activity change, negative = inhibition",[1]; at 17.2 µM (top of the series),11.1%
same,outcome,[2],inactive
CN(C)CCCN1c2ccccc2Sc2ccccc21,"activity change, negative = inhibition",[8]; at 38 µM (top of the series),-83.6% (active)
same,outcome,[2],inactive
c1ccc2c(c1)CCCC2C1=NCCN1 (stereo not given),"activity change, negative = inhibition",[1]; at 17.2 µM (top of the series),6.93%
same,outcome,[2],inactive
CCNC(=O)N1CCN(CCCC(c2ccc(F)cc2)c2ccc(F)cc2)CC1,"activity change, negative = inhibition",[1]; at 38 µM (top of the series),1.34%
same,outcome,[2],inactive
CO[C@@]1(NC(=O)CSCC#N)C(=O)N2C(C(=O)O)=C(CSc3nnnn3C)CS[C@@H]21,"activity change, negative = inhibition",[1]; at 17.2 µM (top of the series),6.1%
same,"activity change, negative = inhibition",[8]; at 17.2 µM (top of the series),-23.9%
same,outcome,[2],inactive
CCCCCCCC/C=C\CCCCCCCC(=O)NCc1ccc(O)c(OC)c1,Potency,[9],20 µM (active)
O=C(O)CCCCCCCC(=O)O,Potency,[9],inactive
same,"activity change, negative = inhibition",[8]; at 38 µM (top of the series),-0.521%
CC1=C(C)C(=O)C(CCCCC#CCCCC#CCO)=C(C)C1=O,Potency,[9],0.501 µM (active)
same,outcome,[2],inactive
NC(=Nc1ccccc1)Nc1ccccc1,Potency,[3],> 92 µM
same,Potency,[4],> 92 µM
same,Potency,[5],> 92 µM
same,Potency,[6],> 92 µM
same,Potency,[7],> 92 µM
C[C@]12CCC(=O)C=C1CC[C@@H]1[C@@H]2CC[C@@]2(C)[C@H]1CC[C@]2(O)C(=O)CO,"activity change, negative = inhibition",[1]; at 17.2 µM (top of the series),14.7%
same,"activity change, negative = inhibition",[8]; at 17.2 µM (top of the series),2.94%
same,outcome,[2],inactive
COC(=O)[C@H]1[C@H]2C[C@@H]3c4[nH]c5cc(OC)ccc5c4CCN3C[C@H]2C[C@@H](OC(=O)c2cc(OC)c(OC)c(OC)c2)[C@@H]1OC,Potency,[4],35.9 µM (active)
COc1ccc(CCN(C)CCCC(C#N)(c2cc(OC)c(OC)c(OC)c2)C(C)C)cc1OC (stereo not given),"activity change, negative = inhibition",[1]; at 17.2 µM (top of the series),-6.26%
same,outcome,[2],inactive
CCC(=O)c1ccc2c(c1)N(CCCN(C)C)c1ccccc1S2,Potency,[9],0.631 µM (active)
same,"activity change, negative = inhibition",[8]; at 38 µM (top of the series),-89.3% (active)
same,outcome,[2],inactive
